ALR inh – inhibitors of human sulfhydryl oxidase ALR; AID 485317; inhibition, % (no concentration beside the values); purified ALR, DTT oxidation, H2O2 HRP-luminol luminescence; hit rate 3.8% among 290,000;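 active means mean replicate inhibition above about 79%, with every replicate also reaching it, limit read from the data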
Target sequence (P55789 whole entry, looked up): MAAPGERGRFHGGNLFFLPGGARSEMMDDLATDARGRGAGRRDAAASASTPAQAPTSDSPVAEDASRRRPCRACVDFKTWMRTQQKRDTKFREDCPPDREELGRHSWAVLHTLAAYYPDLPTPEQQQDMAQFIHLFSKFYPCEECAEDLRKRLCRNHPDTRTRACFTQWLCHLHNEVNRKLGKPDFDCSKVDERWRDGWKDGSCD
NSD2 inh – inhibitors of human histone methyltransferase NSD2. inhibition, % at 12.5 µM. NSD2 peptide methylation, AlphaScreen, 120 min. O96028. hit rate 0.54% among 310,000; in the data active means inhibition above about 50%
PglD DTNB – blocks C. jejuni PglD acetyltransferase activity. purified PglD enzyme, DTNB colorimetric CoA detection. inhibition, % at 12.5 µM. hit rate 0.098% among 360,000. AID 602405; in the data active means inhibition above about 16%, passing the limit was not always enough
CFTR F508del cor – correctors of CFTR F508del function in bronchial epithelial cells | activity (quench increase), % at 7.58 µM | CFBE cells, YFP halide quenching; stimulated with forskolin plus potentiator P3; % fluorescence drop versus neutral controls | hit rate 0.36% among 350,000;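 active means mean added fluorescence quench of at least 8% versus neutral control, with both replicates also reaching 8%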;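 further: cells transiently co-express mutant CFTR-F508del with the halide-sensitive YFP; corrector assay measuring rescue of mutant channel to the surface after 24 h compound exposure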
CASP6 VEID inh – inhibitors of human caspase-6. purified caspase-6, Z-VEID-R110 cleavage fluorescence. AID 686996. P55212. hit rate 0.53% among 350,000. inhibition, % at 12.5 µM;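 active means mean inhibition across replicates at least about 35%, with every replicate also reaching that limit, limit read from the data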;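 further: 0% = median of neutral control wells and 100% = no fluorescence left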
Env fusion inh – HIV envelope-mediated fusion inhibition; HeLa-JRFL Env/CEM21 cell fusion, luciferase; inhibition, % at 12.3 µM; hit rate 1.1% among 360,000; AID 651610;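 active means mean replicate inhibition score of at least 50 and every replicate individually at or above 50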;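 further: 0% = plate neutral controls and 100% = maraviroc near 300 nM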
* marks the source's active call; other numbers are inactive results; [ ] = another dose, or the depositor's remark. This is a sample that favours compounds with a hit; in the whole collection about 4.1% have one here.

COc1cc(/C=C/C(=O)N(C)CC(=O)Nc2ccccc2SC)cc(OC)c1OC was read as NSD2 inh 0, PglD DTNB -2, CFTR F508del cor 2, CASP6 VEID inh 2 and Env fusion inh 8.
`CCC/C=C/c1ccc(CN2C(CC(C)C)C(=O)N(Cc3cn(CC4CCCCC4)nn3)CCS2(=O)=O)cc1` (stereo unspecified) gave PglD DTNB -1, CFTR F508del cor -3, CASP6 VEID inh 2 and Env fusion inh 89*.
For CO[C@H](CN(C)C(=O)C1CCOCC1)[C@H](C)CN(C(=O)Nc1ccc(F)cc1)[C@@H](C)CO the results were PglD DTNB 2, CFTR F508del cor -1 and CASP6 VEID inh -1.
`Nc1nc(SCC(=O)OCc2ccccc2)[nH]c(=O)c1NC(=O)c1ccco1` gave ALR inh 100*, PglD DTNB 0, CFTR F508del cor -1 and CASP6 VEID inh 3.
For c1ccc(N/N=C2\CCCc3ccccc32)nc1 the results were ALR inh 41, NSD2 inh 4, PglD DTNB -2, CFTR F508del cor 1, CASP6 VEID inh -3 and Env fusion inh -4.
COC(=O)Cn1cnc2c(Cl)nc(F)nc21 was read as PglD DTNB 1, CFTR F508del cor -2, CASP6 VEID inh 2 and Env fusion inh 89*.
`NC(=O)CSc1nnc(Cc2csc(Nc3ccccc3)n2)n1Cc1ccccc1` gave ALR inh 79*, NSD2 inh -4, PglD DTNB -4, CASP6 VEID inh 1 and Env fusion inh -32.
For C[C@@H]1CN([C@@H](C)CO)C(=O)c2cc(NC(=O)Nc3ccc(F)cc3)ccc2O[C@@H]1CN(C)Cc1ccncc1 the results were PglD DTNB 61, CFTR F508del cor 4, CASP6 VEID inh -3 and Env fusion inh -5[16.7 µM].
CO[C@@H]1CN(C)C(=O)c2cc(NS(C)(=O)=O)ccc2OC[C@H](C)N(Cc2cccnc2)C[C@H]1C was read as CFTR F508del cor 0.
COc1ccc(N2CCN(C(=O)c3ccc(SC)cc3OC)CC2)cc1 was read as ALR inh 85*, NSD2 inh 4, CASP6 VEID inh -2 and Env fusion inh 7.
`N#C/C(=N/O)c1nc(-c2ccc(F)cc2)cs1` gave ALR inh 98*, NSD2 inh 0, CFTR F508del cor 0, CASP6 VEID inh 2 and Env fusion inh 14.
CC(C)CC#Cc1ccc([C@H]2[C@@H](CO)N3C(=O)CN(C(=O)NC4CCCC4)C[C@H]23)cc1 was read as CFTR F508del cor -1 and CASP6 VEID inh 0.
Screening CN(C)C(=O)C[C@@H]1C[C@H]2c3cc(NS(=O)(=O)c4ccccc4)ccc3O[C@H]2[C@@H](CO)O1 returned PglD DTNB 2, CFTR F508del cor 2 and CASP6 VEID inh 0.
For Cn1nc(-c2ccc(Cl)cc2)c2cc(C(=O)NCC3CCCO3)sc21 (stereo unspecified) the results were ALR inh 93*, PglD DTNB 2, CFTR F508del cor 3, CASP6 VEID inh 3 and Env fusion inh -8.
`CCCNC(=O)N1[C@@H](CO)[C@@H]2c3ccccc3N(C(=O)Nc3cccc(F)c3)C[C@@H]21` gave PglD DTNB 2, CFTR F508del cor 3 and CASP6 VEID inh 1.
CC1CN(C(=O)CCC(=O)N2CCOCC2)c2ccccc2O1 (stereo unspecified) was read as ALR inh -1, PglD DTNB -7, CFTR F508del cor 0, CASP6 VEID inh -2 and Env fusion inh -2.
`CC(C)CN1C(=O)NC2(CCCc3ccccc32)C1=O` (stereo unspecified) gave ALR inh 0, NSD2 inh 24, PglD DTNB -6, CFTR F508del cor 2, CASP6 VEID inh 40* and Env fusion inh -12.
Screening COc1cccc(S(=O)(=O)Nc2ccc3c(c2)OC[C@H](C)NC[C@@H](C)[C@@H](OC)CN(C)C3=O)c1 returned PglD DTNB 0, CFTR F508del cor 0, CASP6 VEID inh 0 and Env fusion inh -26[16.7 µM].
COC(=O)CNc1cc(S(=O)(=O)N2CCCCC2)ccc1Oc1ccc(C(=O)OC)cc1 was read as ALR inh -4, NSD2 inh 22, PglD DTNB 2, CFTR F508del cor 8.7*, CASP6 VEID inh -2 and Env fusion inh 1.
CCSc1nnc(N2C(=O)CC(c3ccsc3)C3=C2CC(C)(C)CC3=O)s1 (stereo unspecified) was read as ALR inh -5, PglD DTNB 2, CFTR F508del cor -2, CASP6 VEID inh 0 and Env fusion inh 58*.
Screening Cc1cc(NS(=O)(=O)c2ccc(Nc3nc(-c4ccc(O)cc4)cs3)cc2)no1 returned ALR inh 100*, NSD2 inh 6 and Env fusion inh 10.

From PubChem BioAssay
